Reference: PubChem BioAssay AID1159580 (chemical genetic matrix, 2015)
In all, about 5,500 compounds went through this assay and about 2,000 (36%) were called active. Not shown: some 18% with an inconclusive outcome. No stated cut-off is given here; in the data, active means normalized growth mostly below about 0.91 (no sharp cut-off); inconclusive means no clear call, values can overlap the other calls; inactive means mostly above about 0.92. The list shows a part of the results.

Assay: chemical genetic growth profiling, strain panel (AID 1159580);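 further: tested at 20 µM; growth read once vehicle control cultures reached saturation at 30 °C; 1 = growth at the plate median or of vehicle wells; lower values mean less growth of the strain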
Conditions: growth OD

Measured: normalized growth

O=C(O)c1cc2ccccc2[nH]1
inactive: S. cerevisiae deletion strains, locus YJR075W, strain HOC1, hits give low values 1.01 | S. cerevisiae deletion strains, locus YKL009W, strain mrt4, hits give low values 0.991 | S. cerevisiae deletion strains, locus YKL068W, hits give low values 1 | S. cerevisiae deletion strains, locus YKL085W, strain MDH1 (second series), hits give low values 1.02 | S. cerevisiae deletion strains, locus YKL085W, strain MDH1, hits give low values 1.02 | S. cerevisiae deletion strains, locus YKL160W, strain elf1, hits give low values 0.972 | S. cerevisiae deletion strains, locus YKL190W, strain CNB1, hits give low values 1 | S. cerevisiae deletion strains, locus YKR001C, strain vps1, hits give low values 1.02 | S. cerevisiae deletion strains, locus YKR026C, strain gcn3, hits give low values 0.961 | S. cerevisiae deletion strains, locus YKR091W, strain srl3, hits give low values 0.98 | S. cerevisiae deletion strains, locus YLL001W, strain dnm1, hits give low values 0.974 | S. cerevisiae deletion strains, locus YLL026W, hits give low values 1 | S. cerevisiae deletion strains, locus YLL041C, strain sdh2, hits give low values 0.989 | S. cerevisiae deletion strains, locus YLR027C, strain aat2, hits give low values 0.993 | S. cerevisiae deletion strains, locus YLR039C, strain RIC1, hits give low values 1.01 | S. cerevisiae deletion strains, locus YLR058C, strain SHM2, hits give low values 1.01 | S. cerevisiae deletion strains, locus YLR102C, strain apc9, hits give low values 1.02 | S. cerevisiae deletion strains, locus YLR113W, strain HOG1, hits give low values 0.95 | S. cerevisiae deletion strains, locus YLR221C, strain rsa3, hits give low values 0.989 | S. cerevisiae deletion strains, locus YLR258W, strain gsy2, hits give low values 0.989 | S. cerevisiae deletion strains, locus YLR262C, strain YPT6 (second series), hits give low values 0.991 | S. cerevisiae deletion strains, locus YLR262C, strain YPT6, hits give low values 1.05 | S. cerevisiae deletion strains, locus YLR268W, strain sec22, hits give low values 1.01 | S. cerevisiae deletion strains, locus YLR320W, strain mms22, hits give low values 1.01 | S. cerevisiae deletion strains, locus YLR330W, strain CHS5, hits give low values 1.01 | S. cerevisiae deletion strains, locus YLR342W, strain FKS1 (second series), hits give low values 0.993 | S. cerevisiae deletion strains, locus YLR342W, strain FKS1, hits give low values 0.991 | S. cerevisiae deletion strains, locus YLR357W, strain rsc2, hits give low values 0.983 | S. cerevisiae deletion strains, locus YLR370C, strain arc18, hits give low values 0.989 | S. cerevisiae deletion strains, locus YLR371W, strain rom2, hits give low values 1.01 | S. cerevisiae deletion strains, locus YLR384C, strain iki3, hits give low values 0.976 | S. cerevisiae deletion strains, locus YLR418C, strain cdc73, hits give low values 1.01 | S. cerevisiae deletion strains, locus YML016C, strain PPZ1, hits give low values 1.01 | S. cerevisiae deletion strains, locus YML032C, strain rad52, hits give low values 1 | S. cerevisiae deletion strains, locus YML120C, strain ndi1, hits give low values 0.979 | S. cerevisiae deletion strains, locus YML124C, strain tub3, hits give low values 1.01 | S. cerevisiae deletion strains, locus YMR058W, strain fet3, hits give low values 0.975 | S. cerevisiae deletion strains, locus YMR078C, strain ctf18, hits give low values 1.02 | S. cerevisiae deletion strains, locus YMR125W, strain sto1, hits give low values 0.941 | S. cerevisiae deletion strains, locus YMR129W, hits give low values 0.987 | S. cerevisiae deletion strains, locus YMR205C, strain PFK2, hits give low values 1.02 | S. cerevisiae deletion strains, locus YMR223W, strain ubp8, hits give low values 1.01 | S. cerevisiae deletion strains, locus YMR231W, strain pep5, hits give low values 1 | S. cerevisiae deletion strains, locus YMR263W, strain SAP30, hits give low values 1.01 | S. cerevisiae deletion strains, locus YMR307W, strain GAS1, hits give low values 1.04 | S. cerevisiae deletion strains, locus YNL067W, strain RPL9B, hits give low values 1.01 | S. cerevisiae deletion strains, locus YNL071W, strain lat1, hits give low values 0.986 | S. cerevisiae deletion strains, locus YNL128W, strain TEP1, hits give low values 1 | S. cerevisiae deletion strains, locus YNL153C, strain GIM3, hits give low values 1.01 | S. cerevisiae deletion strains, locus YNL183C, strain NPR1, hits give low values 0.915 | S. cerevisiae deletion strains, locus YNL209W, strain ssb2, hits give low values 0.984 | S. cerevisiae deletion strains, locus YNL233W, strain BNI4, hits give low values 1 | S. cerevisiae deletion strains, locus YNL248C, strain rpa49, hits give low values 0.954 | S. cerevisiae deletion strains, locus YNL250W, strain rad50, hits give low values 1 | S. cerevisiae deletion strains, locus YNL271C, strain bni1, hits give low values 1.01 | S. cerevisiae deletion strains, locus YNL298W, strain CLA4, hits give low values 1 | S. cerevisiae deletion strains, locus YNL307C, strain MCK1, hits give low values 1.02 | S. cerevisiae deletion strains, locus YNL322C, strain KRE1 (second series), hits give low values 0.979 | S. cerevisiae deletion strains, locus YNL322C, strain KRE1, hits give low values 1.02 | S. cerevisiae deletion strains, locus YNR049C, strain mso1, hits give low values 0.983 | S. cerevisiae deletion strains, locus YNR052C, strain pop2, hits give low values 1.02 | S. cerevisiae deletion strains, locus YOL006C, strain TOP1, hits give low values 1.04 | S. cerevisiae deletion strains, locus YOL012C, strain htz1 1.07 | S. cerevisiae deletion strains, locus YOL147C, strain pex11, hits give low values 1.01 | S. cerevisiae deletion strains, locus YOR001W, strain rrp6, hits give low values 0.963 | S. cerevisiae deletion strains, locus YOR061W, strain CKA2, hits give low values 1.01 | S. cerevisiae deletion strains, locus YOR069W, strain VPS5, hits give low values 0.991 | S. cerevisiae deletion strains, locus YOR070C, strain gyp1, hits give low values 0.999 | S. cerevisiae deletion strains, locus YOR080W, strain dia2, hits give low values 0.99 | S. cerevisiae deletion strains, locus YOR083W, strain WHI5, hits give low values 0.967 | S. cerevisiae deletion strains, locus YOR106W, strain vam3, hits give low values 0.972 | S. cerevisiae deletion strains, locus YOR136W, strain idh2, hits give low values 1.02 | S. cerevisiae deletion strains, locus YOR144C, strain elg1, hits give low values 1.02 | S. cerevisiae deletion strains, locus YOR184W, strain ser1, hits give low values 1 | S. cerevisiae deletion strains, locus YOR231W, strain MKK1, hits give low values 0.995 | S. cerevisiae deletion strains, locus YOR265W, strain rbl2, hits give low values 0.991 | S. cerevisiae deletion strains, locus YOR270C, strain vph1, hits give low values 0.974 | S. cerevisiae deletion strains, locus YOR290C, strain snf2, hits give low values 0.955 | S. cerevisiae deletion strains, locus YOR316C, strain cot1, hits give low values 1.02 | S. cerevisiae deletion strains, locus YPL051W, strain arl3, hits give low values 0.979 | S. cerevisiae deletion strains, locus YPL055C, strain LGE1, hits give low values 0.998 | S. cerevisiae deletion strains, locus YPL078C, strain atp4, hits give low values 0.948 | S. cerevisiae deletion strains, locus YPL106C, strain sse1, hits give low values 0.972 | S. cerevisiae deletion strains, locus YPL240C, strain hsp82, hits give low values 0.997 | S. cerevisiae deletion strains, locus YPL241C, strain CIN2, hits give low values 1.06 | S. cerevisiae deletion strains, locus YPL256C, strain CLN2, hits give low values 1 | S. cerevisiae deletion strains, locus YPR119W, strain clb2, hits give low values 1 | S. cerevisiae deletion strains, locus YPR141C, strain kar3, hits give low values 0.996 | S. cerevisiae deletion strains, locus YPR163C, strain tif3, hits give low values 1.01 | S. cerevisiae deletion strains, locus YPR167C, strain met16, hits give low values 1.02 | S. cerevisiae deletion strains, strain wtn01, hits give low values 1.01 | S. cerevisiae strains, strain wild type, hits give low values 0.994
